# Where “and” joins values, the source holds several entries; their conditions need not be identical. Identical values can stand only once. For some assays here: Measured potencies and affinities stand elsewhere. Calls of active or inactive are those of the source. Unless noted, no rule for the calls is given here.
# Legend:
# [1] = circadian clock period modulators, cell-based, LOPAC library, luminescence reporter (AID 2774); conditions: circadian reporter cells, at 7 µM, actives lie on both sides;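 also: values are relative to mean of DMSO wells on each plate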
# [2] = liver-stage malaria parasite growth inhibition, primary screen, cell-based, HepG2, luciferase luminescence, HepG2 viability (AID 624349; in the data active = parasite load remaining mostly below about 12%, no sharp cut-off; inactive = mostly above about 10%;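 also: 100% = mean of DMSO negative control wells on the same plate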); conditions: P. berghei liver stage in HepG2, luciferase luminescence, concentration not given here; parasite load remaining: stronger effect = lower value; viability: measured here: HepG2 viability without parasites
# [3] = target: 6-phosphogluconate dehydrogenase, decarboxylating (Homo sapiens) (UniProt P52209); assay: 6PGD enzyme inhibitors, primary screen, biochemical, human, recombinant enzyme, NADPH absorbance (AID 1159550;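 active = at least 20% inhibition of 6-phosphogluconate dehydrogenase activity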); conditions: recombinant 6PGD, NADPH absorbance 341 nm; at 10 µM; stronger effect = higher value
# [4] = differential killing of epithelial or mesenchymal cells, primary screen, imaging, PC-3E GFP, TEM4-18 mCherry, co-culture (AID 1345086;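 active = compounds killing one labelled cell type while sparing the other, by normalised counts and ratio limits, not self-fluorescent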;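 as to all read-outs here: cells exposed to compound for 72 h before imaging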;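 as to red/green cell ratio (normalised): normalised mesenchymal count divided by normalised epithelial count so high means epithelial killing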); conditions: imaging cell counts, at 1 µM; for red/green cell ratio (normalised): actives lie on both sides, counts scaled to control wells, 1 = unselective
# [5] = sensitizers of A549 cells to miR-34 induction, primary screen, imaging, A549 dox-inducible miR-34, nuclei and caspase counts (AID 1347080;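 active = compounds whose cell count with miR-34 switched on is under 0.7 times the count with it off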); conditions: A549 miR-34 inducible, Hoechst nuclei count, 48 h
# [6] = phospholipid biosynthesis inhibitors in animal cells, primary screen, cell-based, LOPAC library, screen 4 (AID 1347384); conditions: phospholipid biosynthesis inhibition screen, at 10 µM
# [7] = target: Mitogen-activated protein kinase 7 (Homo sapiens) (UniProt Q13164); assay: ERK5 transactivation activators in reporter cells, primary screen, cell-based, HTS (AID 1508626;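 active = luciferase signal above three times the same-plate solvent-only control wells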;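 also: luciferase driven by Gal4-ERK5 fusion binding five Gal4 sites before minimal TATA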); conditions: HeLa Gal4-ERK5 transactivation, 18 h, at 5 µM, stronger effect = higher value
# [8] = viability rescue of complex I mutant cybrids, primary screen, cell-based, galactose medium, ATP luminescence (AID 1645843;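 active = z-score of at least 1.8 in each of two replicates, scored against plate mean and spread of sample wells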;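 also: positive z means more ATP and so rescue of galactose-driven cybrid death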); conditions: complex I mutant cybrid cells, 72 h, stronger effect = higher value
# [9] = polyglutamine-triggered caspase-3 activation inhibitors, cell-based (AID 1583); conditions: polyglutamine-induced caspase-3 activation, cell assay; stronger effect = higher value;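 tested at 10 µM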
# [10] = suppressors of polyQ aggregation in yeast, 75Q-TubU reporter (AID 1593); conditions: Yeast 75Q polyglutamine aggregation reporter
# [11] = rescue of polyQ-huntingtin neuronal dysfunction in worms, whole organism, C. elegans mechanosensory neurons, N-terminal huntingtin (AID 1599); conditions: touch response, stronger effect = higher value
# [12] = inhibitors of mitochondrial cytochrome c release, biochemical, purified mitochondria (AID 1603); conditions: stronger effect = lower value;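 also: mouse liver mitochondria challenged with calcium chloride; signal normalized to the plate average as 100%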
# [13] = inhibitors of polyQ protein aggregation (AID 1604); conditions: polyglutamine-induced protein aggregation inhibition assay; stronger effect = higher value; tested at 2.5 µM
# [14] = enhancers of glutamate uptake in motor neurons, MN-1 cell line (AID 1612); conditions: MN-1 motor neuron cells, stronger effect = higher value;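 also: tested at 1 µM final; 0% = mean of DMSO vehicle wells on each plate; positive means more glutamate uptake than control and negative means less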
# [15] = reducers of polyQ inclusions in PC12 cells, cell-based, NGF-treated PC12, GFPQ80 (AID 1614); conditions: PC12 NGF-treated GFP-polyQ80 inclusion reduction;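 also: lower means fewer inclusions and 0 means no inclusions at all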
# [16] = suppressors of polyglutamine aggregation in yeast, 75Q-TubH (AID 1616); conditions: S. cerevisiae 75Q-TubH polyglutamine aggregation suppression; stronger effect = higher value
# [17] = hESC survival regulators, cell-based (AID 493140); conditions: human embryonic stem cell survival screen; stronger effect = higher value;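 also: cells exposed to compounds for four days before counting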
# [18] = survival rescue of mitochondrial mutant cells in low glucose, primary screen, MELAS cybrids, Rieske KO mouse fibroblasts, CellTiter-Glo (AID 1508586;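 active = mean z-score across replicates of 1.96 or higher in either the MELAS or the Rieske mutant cell line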;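 also: z relative to plate mean and SD of compound and empty wells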)
# [19] = target: NAD(+) hydrolase SARM1 (Homo sapiens) (UniProt Q6SZW1); assay: SARM1 TIR NADase inhibitors, cell lysate, NAD-Glo luminescence (AID 1508614;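 active = compound whose remaining NAD level is above about 45 nM, limit read from the data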;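 also: higher remaining NAD means stronger inhibition of SARM1 NADase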); conditions: SAM-TIR HEK293T lysate NADase, at 1 µM, stronger effect = higher value
# [20] = measured here: epithelial PC-3E GFP cell survival
# [21] = measured here: mesenchymal TEM4-18 mCherry cell survival
# [22] = stronger effect = lower value, cell number ratio, induced over uninduced
# [23] = measured here: relative caspase fold change +Dox/-Dox
# [24] = measured here: total cells with miR-34 induction, stronger effect = lower value
# [25] = measured here: total cells without miR-34 induction
# 6-phosphogluconate dehydrogenase, decarboxylating (Homo sapiens), sequence (P52209 whole entry, looked up): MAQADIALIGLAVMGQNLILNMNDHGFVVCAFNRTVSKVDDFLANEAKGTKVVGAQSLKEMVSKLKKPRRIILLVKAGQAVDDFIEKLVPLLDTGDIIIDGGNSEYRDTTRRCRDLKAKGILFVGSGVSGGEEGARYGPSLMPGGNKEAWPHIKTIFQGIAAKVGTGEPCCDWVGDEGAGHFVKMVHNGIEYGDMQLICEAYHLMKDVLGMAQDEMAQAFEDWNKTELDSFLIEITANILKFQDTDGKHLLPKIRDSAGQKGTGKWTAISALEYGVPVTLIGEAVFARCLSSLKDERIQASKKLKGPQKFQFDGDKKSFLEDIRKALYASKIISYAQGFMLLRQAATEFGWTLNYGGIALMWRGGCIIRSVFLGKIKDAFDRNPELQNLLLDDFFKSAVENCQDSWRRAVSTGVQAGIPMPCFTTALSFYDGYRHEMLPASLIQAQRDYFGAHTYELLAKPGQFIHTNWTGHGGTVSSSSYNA
# Mitogen-activated protein kinase 7 (Homo sapiens), sequence (Q13164 whole entry, looked up, the tested form may be a part): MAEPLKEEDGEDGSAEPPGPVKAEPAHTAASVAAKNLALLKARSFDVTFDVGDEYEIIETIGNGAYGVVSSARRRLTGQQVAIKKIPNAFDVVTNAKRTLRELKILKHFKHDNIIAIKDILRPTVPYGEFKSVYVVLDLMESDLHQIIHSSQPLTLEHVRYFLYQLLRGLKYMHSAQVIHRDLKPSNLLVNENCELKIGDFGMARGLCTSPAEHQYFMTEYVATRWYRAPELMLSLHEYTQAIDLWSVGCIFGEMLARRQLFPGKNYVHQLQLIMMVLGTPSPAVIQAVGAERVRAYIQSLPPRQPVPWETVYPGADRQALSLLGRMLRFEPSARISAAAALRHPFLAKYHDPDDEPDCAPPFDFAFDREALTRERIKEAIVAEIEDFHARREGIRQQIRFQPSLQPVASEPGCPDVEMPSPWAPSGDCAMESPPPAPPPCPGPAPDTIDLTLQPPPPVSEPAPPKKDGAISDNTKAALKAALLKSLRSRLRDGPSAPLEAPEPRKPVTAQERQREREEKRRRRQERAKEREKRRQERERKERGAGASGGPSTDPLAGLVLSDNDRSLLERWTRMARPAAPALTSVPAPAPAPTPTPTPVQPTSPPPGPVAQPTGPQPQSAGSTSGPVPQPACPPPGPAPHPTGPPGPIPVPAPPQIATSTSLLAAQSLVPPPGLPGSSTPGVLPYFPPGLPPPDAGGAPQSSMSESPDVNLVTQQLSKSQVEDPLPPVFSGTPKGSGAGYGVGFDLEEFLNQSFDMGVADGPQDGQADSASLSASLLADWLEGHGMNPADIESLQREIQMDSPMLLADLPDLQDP
# NAD(+) hydrolase SARM1 (Homo sapiens), sequence (Q6SZW1 whole entry, looked up): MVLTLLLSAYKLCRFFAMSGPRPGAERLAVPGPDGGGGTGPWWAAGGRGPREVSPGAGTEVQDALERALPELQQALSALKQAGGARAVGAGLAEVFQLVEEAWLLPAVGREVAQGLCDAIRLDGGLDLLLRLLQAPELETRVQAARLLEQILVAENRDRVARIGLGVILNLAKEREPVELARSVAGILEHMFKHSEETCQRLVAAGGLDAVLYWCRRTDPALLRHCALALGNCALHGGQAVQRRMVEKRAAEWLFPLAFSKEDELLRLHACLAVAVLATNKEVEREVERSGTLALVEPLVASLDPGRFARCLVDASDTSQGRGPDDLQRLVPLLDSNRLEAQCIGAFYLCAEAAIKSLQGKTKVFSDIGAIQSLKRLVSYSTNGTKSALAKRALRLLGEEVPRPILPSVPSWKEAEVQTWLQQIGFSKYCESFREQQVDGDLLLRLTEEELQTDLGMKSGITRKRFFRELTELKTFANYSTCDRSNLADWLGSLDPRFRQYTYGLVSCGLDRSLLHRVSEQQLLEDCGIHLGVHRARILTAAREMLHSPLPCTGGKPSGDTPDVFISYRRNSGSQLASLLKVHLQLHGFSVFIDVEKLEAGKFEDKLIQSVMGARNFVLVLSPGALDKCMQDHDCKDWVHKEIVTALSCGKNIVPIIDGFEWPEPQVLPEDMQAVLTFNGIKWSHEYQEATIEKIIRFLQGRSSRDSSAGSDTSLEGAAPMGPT
smiles,measurement,setting,value
NCCCCC(=O)O,period change,[1],0.155 h (inactive)
same,parasite load remaining,[2],89.3% (inactive)
same,viability,[2],71.9%
same,inhibition,[3],-7.89% (inactive)
same,red/green cell ratio (normalised),[4],0.85 (inactive)
same,normalised cell number,[4]; [20],1.1
same,normalised cell number,[4]; [21],0.94
same,fold change,[5]; [22],1 (inactive)
same,fold change,[5]; [23],1.48
same,cell count,[5]; [24],10300
same,cell count,[5]; [25],10300
same,outcome,[6],inactive
same,luciferase signal,[7],52 AU (inactive)
same,z-score,[8],0.885 (inactive)
CN(C)CCOC(c1ccccc1)c1ccccc1 (tested in a mixture with another compound),inhibition,[9],13%
same,score,[10],1.21
same,rescue above control,[11],26.8
same,cytochrome c release ratio,[12],1.23
same,inhibition of aggregation,[13],69.8%
same,glutamate uptake change,[14],-19.1%
same,inclusion score,[15],2
same,aggregation suppression score,[16],0.942
same,survival,[17],24.5 (inactive)
same,inhibition,[3],11% (inactive)
same,red/green cell ratio (normalised),[4],1.07 (inactive)
same,normalised cell number,[4]; [20],1.32
same,normalised cell number,[4]; [21],1.41
same,fold change,[5]; [22],0.893 (inactive) and 0.836 (inactive)
same,fold change,[5]; [23],1.17 and 1.81
same,cell count,[5]; [24],8830 and 11000
same,cell count,[5]; [25],9890 and 13100
same,z-score,"[18]; MELAS cybrid survival, CellTiter-Glo 48 h, stronger effect = higher value",0.49 (inactive)
same,z-score,"[18]; Rieske KO mouse fibroblast survival, CellTiter-Glo 72 h",0.296
same,remaining NAD,[19],10 nM (inactive)
same,luciferase signal,[7],28 AU (inactive)
Oc1cc(O)c2c(c1)O[C@H](c1ccc(O)c(O)c1)[C@@H](O)C2,inhibition,[9],23.8%
same,score,[10],1.24
same,rescue above control,[11],-5.75
same,cytochrome c release ratio,[12],0.5
same,inhibition of aggregation,[13],63.2%
same,glutamate uptake change,[14],14.1%
same,inclusion score,[15],2
same,aggregation suppression score,[16],1.05
same,period change,[1],0.07 h (inactive)
same,survival,[17],6.17 (inactive) and 8.75 (inactive)
same,parasite load remaining,[2],116% (inactive)
same,viability,[2],105%
same,inhibition,[3],13.7% (inactive)
same,red/green cell ratio (normalised),[4],1.12 (inactive)
same,normalised cell number,[4]; [20],1.02
same,normalised cell number,[4]; [21],1.15
same,fold change,[5]; [22],0.974 (inactive) and 0.863 (inactive) and 0.997 (inactive)
same,fold change,[5]; [23],2.1 and 1.09 and 0.901
same,cell count,[5]; [24],10300 and 8130 and 5640
same,cell count,[5]; [25],10500 and 9420 and 5660
same,outcome,[6],inactive
same,remaining NAD,[19],10 nM (inactive)
same,luciferase signal,[7],24 AU (inactive)
same,z-score,[8],-0.355 (inactive)

# — PubChem BioAssay
